Results filed as inconclusive are left out. Unmarked numbers belong to inactive results. Activity calls are given as the source filed them. The call rests on the fitted dose curve; in most records, active means well fitted curve in the direction sought with a large enough effect; inconclusive means small, poorly fitted or top-dose-only effect, or another doubt; inactive means no such curve, though single readings can be large; an effect the other way counts as inactive or inconclusive.

Drawing on PubChem BioAssay (NCATS), this text covers outcome, max response and Potency for 15 compounds.

In assay [1] the test system is HEK293. In words: Cytotoxic Profiling of Annotated Libraries Using Quantitative High-Throughput Screening (AID 1296008). Further: nearly all actives have a fitted effect of over 60% in size. Further: potency means the concentration at half of the fitted maximal effect. Particulars: Five cell lines viability, CellTiter-Glo ATP luminescence, 48-72 h; max response: stronger effect = lower value. In short, it runs like this:
(§1)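 Cytotoxicity was measured as CellTiter-Glo ATP luminescence, read after 10 min at room temperature. Compound treatment of the cells lasted 48 or 72 hr at 37 degrees Celsius in a qHTS format.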
Background: ATP-based viability assays read luminescence as a measure of living cells.

In assay [2] the test system is HaCat. The description is as above. To be noted: Five cell lines viability, CellTiter-Glo ATP luminescence, 48-72 h; max response: stronger effect = lower value. In short, it runs like this: as §1
Assay [3] has as its system KB-3-1. The assay is described as above. To be noted: Five cell lines viability, CellTiter-Glo ATP luminescence, 48-72 h; max response: stronger effect = lower value. The method, boiled down: as §1
For assay [4], the system named is NIH3T3. The assay is described as above. To be noted: Five cell lines viability, CellTiter-Glo ATP luminescence, 48-72 h; max response: stronger effect = lower value. The method, boiled down: as §1
The test system of assay [5] is HEK293T. The experiment in a line: qHTS assay to identify novel small-molecules to repurpose for Merkel cell carcinoma treatment (AID 1296009). Further: nearly all actives have a fitted effect of over 60% in size. Further: potency means the concentration at half of the fitted maximal effect. To be noted: MCC and control cell lines, CellTiter-Glo viability, 72 h; series mostly up to 44.8 µM. In short, it runs like this:
(§2)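 After compound transfer in DMSO, plates were kept 72 hr at 37 degree celsius. Luminescent ATP signal from CellTiter-Glo served as viability measure, normalized against DMSO and no-cell controls.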

Assay [6] concerns MCC-13. The assay is described as above. To be noted: MCC and control cell lines, CellTiter-Glo viability, 72 h; series mostly up to 46 µM. In short, it runs like this:
as §2

Assay [7] deals with MKL-1. Described as above. To be noted: MCC and control cell lines, CellTiter-Glo viability, 72 h; series mostly up to 46 µM. The method, boiled down: as §2
Assay [8] has as its system MKL-2. Described as above. Particulars: MCC and control cell lines, CellTiter-Glo viability, 72 h; series mostly up to 46 µM. In short, it runs like this: as §2
For assay [9], the system named is UISO. Described as above. To be noted: MCC and control cell lines, CellTiter-Glo viability, 72 h; series mostly up to 46 µM. The method, boiled down: as §2
In assay [10] the test system is WaGa. Described as above. To be noted: MCC and control cell lines, CellTiter-Glo viability, 72 h; series mostly up to 46 µM. In short, it runs like this: as §2
In assay [11] the test system is CRL-7250. In words: Cytotoxic Profiling of Annotated Libraries Using Quantitative High-Throughput Screening (AID 1296008). Further: nearly all actives have a fitted effect of over 60% in size. Further: potency means the concentration at half of the fitted maximal effect. To be noted: Five cell lines viability, CellTiter-Glo ATP luminescence, 48-72 h; max response: stronger effect = lower value. In short, it runs like this:
as §1

Assay [12] has as its system HACAT. In words: qHTS assay to identify novel small-molecules to repurpose for Merkel cell carcinoma treatment (AID 1296009). Further: nearly all actives have a fitted effect of over 60% in size. Further: potency means the concentration at half of the fitted maximal effect. To be noted: MCC and control cell lines, CellTiter-Glo viability, 72 h; at 44.8 µM (top of the series) unless noted. In short, it runs like this:
as §2
In general terms: In qHTS, concentration-response curves come from the screen itself.

The subject of assay [13] is MCC-26. Described as above. Particulars: MCC and control cell lines, CellTiter-Glo viability, 72 h; series mostly up to 46 µM. In short, it runs like this:
as §2

Assay [14] deals with NIH3T3. The description is as above. Particulars: MCC and control cell lines, CellTiter-Glo viability, 72 h; at 44.8 µM (top of the series) unless noted. The method, boiled down: as §2
The test system of assay [15] is Es-2. In words: Primary qHTS to identify gynecologic anti-cancer compounds using libraries of approved drugs and bioactive compounds (AID 1345084). Further: nearly all actives have a fitted effect of over 55% in size. To be noted: Gynecologic cancer cell panel viability, ATPlite luminescence, 48 h; series mostly up to 57.5 µM. In short, it runs like this: (§3)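 Cells, 1,000 per well, were allowed to settle for 16 h at 37 C before compound addition. Five concentrations were tested for 48 h, and viability was read by ATPlite luminescence after 15 min at room temperature.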

In assay [16] the test system is HeLa. The description is as above. Particulars: Gynecologic cancer cell panel viability, ATPlite luminescence, 48 h; series mostly up to 57.5 µM. In short, it runs like this: as §3
On the % scale 0 is the no-effect control and ±100 the full control effect.

`O=S(=O)(O)CCSSCCS(=O)(=O)O`: the compound was called inactive in assay [1]. The max response in [2] is -4.2%; in assay [3], 4.37%; in assay [4] it was -4.2%. In addition, the Potency entry in assay [5], in [6], in assay [7], in assay [8], in [9] and in [10] was “inactive” throughout.

For `O=C1NCCc2[nH]c(-c3ccncc3)cc21`, the Potency was 7.43 µM (active) in assay [11], 23.5 µM (active) in assay [4], 13.2 µM (active) in assay [8] and 4.18 µM (active) in assay [9].

For the compound `Cc1[nH]c(C=C2C(=O)Nc3ccccc32)c(C)c1CCC(=O)O`, the Potency in assay [1] is 4.18 µM (active); in [4], 1.48 µM (active); in [7], 0.372 µM (active); in assay [9], 0.469 µM (active); in [10], 0.187 µM (active). In addition, the max response was 0.623% in assay [2] and 3.92% in assay [3].

Turning to `CN[C@H](CC(C)C)C(=O)N[C@H]1C(=O)N[C@@H](CC(N)=O)C(=O)N[C@@H]2C(=O)N[C@H]3C(=O)N[C@H](C(=O)N[C@H](C(=O)O)c4cc(O)cc(O)c4-c4cc3ccc4O)[C@H](O)c3ccc(c(Cl)c3)Oc3cc2cc(c3O[C@@H]2O[C@H](CO)[C@@H](O)[C@H](O)[C@@H]2O[C@H]2C[C@](C)(N)[C@H](O)[C@H](C)O2)Oc2ccc(cc2Cl)[C@H]1O`, the figures for the max response in assay [1], in assay [3] and in assay [4] were -10.3%, 5.98% and -4.89%, respectively. The compound was called inactive in assay [2] and in [12]. The Potency result in assay [6], in assay [13], in assay [7], in assay [8], in assay [9] and in assay [10] was “inactive” throughout.

On to `Cc1noc(-c2ccc(CSCCC(=O)O)cc2)c1NC(=O)OC(C)c1ccccc1Cl` (stereo not given), for which the figures for the max response in [1] and in assay [2] were -6.98% and -23.2%, respectively. The compound was classed as inactive in [3]. Besides, the Potency entry in assay [6], in assay [13], in assay [7], in [8], in assay [9] and in assay [10] was “inactive” each time.

Consider `C[C@]12CCC(=O)C=C1[C@@H]1CC1[C@H]1[C@H]3[C@@H]4C[C@H]4[C@@]4(CCC(=O)O4)[C@@]3(C)CC[C@H]12` (stereo not given in full), for which the results for the max response in assay [11] and in assay [2] were 3.77% and -9.69%, respectively. For the same compound, the compound was called inactive in assay [4] and in assay [14]. For the same compound, the Potency entry in assay [6], in [13], in assay [7], in assay [8], in assay [9] and in [10] was “inactive” each time.

Consider `CC(=O)NCC(=O)N1[C@H]2CC[C@H]1c1cc(Nc3ncc(C(F)(F)F)c(NC4CCC4)n3)ccc12`, for which the Potency in assay [1] is 5.26 µM (active); in assay [2], 0.132 µM (active); in [3], 1.66 µM (active); in assay [4] it was 1.32 µM (active); in [13] it was 3.72 µM (active); in [7] it was 0.209 µM (active). Moreover, the Potency in assay [8] is 23.5 µM (active); in assay [9] it was 7.43 µM (active); in [10] it was 0.264 µM (active).

`Cn1cc(C2=C(c3c4n(c5ccccc35)CCC(CN)C4)C(=O)NC2=O)c2ccccc21` (stereo not given): the Potency in assay [1] was 13.2 µM (active); in assay [2], 37.2 µM (active); in [3], 6.62 µM (active); in assay [4] it was 16.6 µM (active); in assay [7], 20.9 µM (active); in assay [8], 20.9 µM (active). Moreover, the Potency in [10] is 20.9 µM (active).

In the case of `c1cc(N[C@@H]2CCNC2)nc(-c2cnc3ccc(-c4cn[nH]c4)cn23)c1`, the Potency in [11] was 11.8 µM (active); in assay [7] it was 8.33 µM (active); in assay [8], 7.43 µM (active); in [9] it was 16.6 µM (active). Also, the Potency result in assay [6], in assay [13], in assay [15] and in assay [16] was “inactive” each time.

As to `C#C[C@]1(O)CC[C@@H]2[C@@H]3CCc4cc(O)ccc4[C@H]3CC[C@@]21C`, the max response in assay [11] was -14.3%; in [4] it was -5.15%. For the same compound, the Potency in [3] was 20.9 µM (active). Moreover, the Potency entry in [6], in assay [13], in [7] and in [10] was “inactive” each time.

For `C[C@H]1COc2c(N3CCN(C)CC3)c(F)cc3c(=O)c(C(=O)O)cn1c23`, the max response in [11] is -8.35%; in assay [3], 6.8%. In addition, the call in [4] and in [14] was inactive. For the same compound, the Potency result in [6], in assay [13], in assay [7], in [8], in assay [9] and in assay [10] was “inactive” throughout.

For `COc1cc(O)c2c(c1)C1OC1C[C@H](O)[C@H](O)C(=O)C=CC[C@H](C)OC2=O` (stereo not given in full), the Potency in [11] was 26.4 µM (active); in [2], 23.5 µM (active); in [4] it was 16.6 µM (active); in [9], 20.9 µM (active).

For `COC[C@H](NC(=O)c1cnc(C)s1)C(=O)N[C@@H](COC)C(=O)N[C@@H](Cc1ccccc1)C(=O)[C@@]1(C)CO1`, the Potency is 0.148 µM (active) in assay [1]; 0.662 µM (active) in assay [2]; 0.469 µM (active) in [3]; 0.833 µM (active) in assay [4]; 0.526 µM (active) in [6]; 0.418 µM (active) in assay [7]. In addition, the values for the Potency in [9] and in assay [10] were 0.235 µM (active) and 0.118 µM (active), respectively.

On to `N#CC(=Cc1ccc(O)c(O)c1)C(=O)NCc1ccccc1`, for which the max response in [1] is -6.05%; in assay [2], -2.31%. Also, in [3], the result was inactive. The Potency entry in assay [6], in assay [13] and in assay [8] was “inactive” each time.

For the compound `CC(C)(O)CC[C@@H](O)[C@](C)(O)[C@H]1CC[C@@]2(O)C3=CC(=O)[C@@H]4C[C@@H](O)[C@@H](O)C[C@]4(C)[C@@H]3CC[C@]12C`, the max response in assay [1] is -3.79%; in assay [2], -11.3%; in assay [3] it was -6.66%; in [4], 0.822%. Further, the Potency entry in [6], in [13], in assay [7], in assay [8], in assay [9] and in assay [10] was “inactive” each time.
